High-throughput results from PubChem.
ATXN2 expr inh: inhibitors of ATXN2 expression; hit rate 0.72% among 360,000; HEK-293 ATXN2-luciferase reporter, luminescence, 24 h; Potency, µM (titrated, usually from 57 µM), for inactives: top-dose activity change, negative = inhibition, most hits filed as inhibitors; AID 1745845; note: potency is the fitted concentration of half-maximal effect; % is set by controls: 0 for no effect and ±100 for the full control effect; nearly all actives have a fitted effect of over 55% in size
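ATXN2-luciferase reporter cells (luciferase flanked by upstream and downstream ATXN2 gene portions) were treated 24 h at 37 °C with compounds at up to 57 uM. SteadyGlo luminescence gave expression; GF-AFC fluorescence gave viability.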
HepG2 tox-1: kills HepG2 cells in TGF-b inhibitor counter-screen. Potency, µM (highest dose often 46.1 µM), for the others: at the top dose activity change, negative = cytotoxicity, hits mostly cytotoxic. HepG2 CAGA-GFP viability, ATP luminescence, 18 h. hit rate 0.76% among 410,000; note: potency is the fitted concentration of half-maximal effect
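HepG2 CAGA-GFP cells (1000/well, DMEM with 1% FBS) received compound, then TGF-beta at 500 pg/mL final, and were incubated 18 hours at 37 degrees C. Viability was read by CellTiter-Glo luminescence. Media-only wells were set as complete cell-killing and DMSO as no toxicity.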
DRD3 agonist: agonists of human D3 dopamine receptor; P35462; D3R DiscoveRx beta-arrestin cells, luminescence, 90 min; max activation, %; hit rate 0.58% among 410,000; AID 652048; in the data active = max activation above about 30%; note: 0% is about no effect
Target sequence (P35462 whole entry, looked up): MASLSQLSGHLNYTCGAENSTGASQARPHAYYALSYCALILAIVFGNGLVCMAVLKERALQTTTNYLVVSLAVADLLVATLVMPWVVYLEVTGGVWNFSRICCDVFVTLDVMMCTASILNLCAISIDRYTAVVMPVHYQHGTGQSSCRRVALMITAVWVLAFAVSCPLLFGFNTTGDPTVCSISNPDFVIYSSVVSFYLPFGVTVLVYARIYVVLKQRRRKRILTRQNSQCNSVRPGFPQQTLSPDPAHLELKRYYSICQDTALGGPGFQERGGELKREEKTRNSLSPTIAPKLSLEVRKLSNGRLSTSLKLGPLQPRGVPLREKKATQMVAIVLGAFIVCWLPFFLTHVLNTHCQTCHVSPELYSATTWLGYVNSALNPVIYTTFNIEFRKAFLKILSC
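Agonist-mode cell screen: cells plated at 1500/well and incubated overnight at 37 °C, then exposed to library compounds for 90 min at 37 °C. Detection reagent was added for 30–60 min at room temperature, and luminescence was read.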
D3 antag: antagonists of human D3 dopamine receptor | P35462 | D3R cells, DiscoveRx beta-arrestin luminescence, antagonist mode; hits give low values | max response, negative = inhibition, % | hit rate 2.5% among 360,000 | AID 652054; in the data active = max response below about -50%; inconclusive = no clear call, values can overlap the other calls; note: % is set by controls: 0 for no effect and ±100 for the full control effect
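Cells expressing the human receptor were seeded at 1500 cells/well, incubated overnight at 37 degrees C in 5% CO2, then exposed to library compounds with dopamine controls for 90 minutes at 37 degrees C before luminescent detection.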
TGFb SMAD3 inh: inhibitors of TGF-b signaling. HepG2 CAGA-GFP TGF-b/SMAD3 reporter, GFP fluorescence, 18 h; TGF-beta stimulated, 500 pg/mL final. Potency, µM (highest dose often 46.1 µM), inactives show at the top dose activity, negative = inhibition, actives largely listed as inhibitors. hit rate 1.2% among 410,000. AID 588855; note: potency is the fitted concentration of half-maximal effect; % is set by controls: 0 for no effect and ±100 for the full control effect; nearly all actives have a fitted effect of over 65% in size
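Per well, imaged GFP fluorescence of HEPG2 CAGA-GFP cells gives the signal; cells get compound, then TGF-beta (500 pg/mL final), 18 h at 37 degrees C; %Activity versus -TGF-beta and +DMSO controls.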
S2 tox: reduces viability in counter-screen for ATXN expression inhibitors. S2 cells (HEK-293 line with an ATXN2-luciferase reporter) viability, CellTiter-Fluor protease fluorescence, 24 h. Potency, µM (titrated, usually from 56.7 µM), most hits filed as cytotoxic. hit rate 0.49% among 400,000. AID 651635; note: potency is the fitted concentration of half-maximal effect; nearly all actives have a fitted effect of over 40% in size
TGFb CAGA inh: TGF-b pathway inhibition, cherry-pick retest | shares compounds with TGFb SMAD3 inh | HepG2 CAGA-GFP TGF-b reporter, GFP fluorescence, 18 h; cells stimulated with TGF-beta, 500 pg/mL | Potency, µM (series often up to 46.1 µM), for inactives: at the top dose activity, negative = inhibition, actives largely listed as inhibitors | hit rate 63% among 1,600; note: potency is the fitted concentration of half-maximal effect; % is set by controls: 0 for no effect and ±100 for the full control effect; nearly all actives have a fitted effect of over 65% in size
HepG2 tox-2: HepG2 cytotoxicity, TGF-b inhibitor counterscreen. shares compounds with TGFb SMAD3 inh. HepG2 CAGA-GFP viability, ATP luminescence, 18 h; cells stimulated with TGF-beta, 500 pg/mL. Potency, µM (titrated, usually from 46.1 µM), without a hit: at the top dose activity, negative = cytotoxicity, most hits filed as inhibitors. hit rate 27% among 1,600; note: potency is the fitted concentration of half-maximal effect; % is set by controls: 0 for no effect and ±100 for the full control effect; nearly all actives have a fitted effect of over 70% in size
TGFb CCL64 inh: orthogonal confirmation of TGF-b inhibitors in CCL64 cells; shares compounds with TGFb SMAD3 inh; CCL64 CAGA-GFP reporter, TGF-b stimulated, GFP fluorescence, 18 h; Potency, µM (top dose mostly 46.1 µM), for the others: top-dose activity, negative = inhibition, usual class: inhibitors; hit rate 41% among 1,600; note: potency is the fitted concentration of half-maximal effect; nearly all actives have a fitted effect of over 65% in size
COP TGFb inh: blocks TGF-b signaling in HepG2 COP reporter | shares compounds with TGFb SMAD3 inh | HepG2 COP-GFP TGF-b reporter, GFP fluorescence, 18 h; cells stimulated by added recombinant TGF-beta | Potency, µM (highest dose often 46.1 µM), for the others: at the highest dose activity, negative = inhibition, most hits filed as inhibitors | hit rate 3% among 1,600 | AID 720537; note: potency is the fitted concentration of half-maximal effect; nearly all actives have a fitted effect of over 70% in size
Starred values were filed as active, the others as inactive; i = inactive; ? = inconclusive; · = no result shown. Hits are enriched below; roughly 4.8% of the tested compounds scored in any of these assays. Unless noted, calls come from the whole dose curve; as a rule, active = well fitted curve in the direction sought with a large enough effect; inconclusive = small, poorly fitted or top-dose-only effect, or another doubt; inactive = no such curve, though single readings can be large; an effect the other way counts as inactive or inconclusive.

SMILES	ATXN2 expr inh	HepG2 tox-1	DRD3 agonist	D3 antag	TGFb SMAD3 inh	S2 tox	TGFb CAGA inh	HepG2 tox-2	TGFb CCL64 inh	COP TGFb inh
COc1ccc(/C=C/C(=O)c2ccc([N+](=O)[O-])o2)cc1OC	8.91µM*	11.2µM*	-28.8	?	2.51µM*	?	2.91µM*	4.61µM*	2.06µM*	0.5%
CC(=O)N1c2ccc(S(=O)(=O)N(C)CC(=O)N(Cc3ccccc3)C(C)C)cc2CC1C (configuration not stated)	-4.0%	-6.1%	7.8	·	4.2%	i	·	·	·	·
Cc1ccc2occ(-c3cc(-c4ccc(F)cc4)nc4c3COc3ccc(F)cc3-4)c(=O)c2c1	10.8%	-3.6%	3.4	·	-21.1%	i	·	·	·	·
Cn1c(NCc2ccccc2F)nc2ccccc21	19.0%	-16.1%	-11.9	·	?	i	·	·	·	·
Cc1cccc(C)c1NC(=O)CN(C)C(=O)c1cccc(S(=O)(=O)N2CCN(c3ccc(F)cc3)CC2)c1	?	-21.2%	-1.1	9.0	0.0%	i	·	·	·	·
COc1ccc(C(CCNCc2ccc(F)cc2)c2ccc(F)cc2)cc1 (configuration not stated)	?	7.94µM*	-10.6	-12.2	2.82µM*	?	?	16.4µM*	?	?
O=C(CSc1nnc(CCc2ccccc2)n1-c1ccc(Cl)cc1)NCc1ccccc1	3.4%	-9.5%	-5.2	1.2	11.2µM*	i	?	-23.2%	?	-3.0%
COc1ccc(C(=O)NCCN2CCCC2)cc1OC	-2.4%	-11.7%	-5.9	-23.5	-8.5%	i	·	·	·	·
CCOc1ccc(C(=O)Nc2nnc(SCC(=O)NCC3CCCO3)s2)cc1 (configuration not stated)	?	-16.4%	2.0	-14.0	-8.0%	?	·	·	·	·
O=C1CCCN1CCCNc1nc(NCc2ccccc2)nc2ccsc12	-8.6%	-37.1%	0.3	6.3	3.16µM*	i	2.91µM*	7.31µM*	5.17µM*	48.4%
Cc1cccc(C)c1NC(=O)CCCn1c(=O)c2cccn2c2ccccc21	·	-0.4%	11.0	·	-14.4%	·	·	·	·	·
CCC(=O)Nc1c(S(=O)(=O)c2ccccc2)c2nc3ccccc3nc2n1C(C)c1ccccc1 (configuration not stated)	-24.1%	-20.7%	3.0	17.8	12.6µM*	i	?	-20.9%	?	26.2%
OC(COC(c1ccccc1)c1ccccc1)CN1CCN(c2cccc(Cl)c2)CC1 (configuration not stated)	-11.9%	-13.3%	29.0	14.6	15.8µM*	?	18.4µM*	?	?	41.2%
CCOC(=O)C1CCCN(S(=O)(=O)c2ccc3[nH]c(=O)ccc3c2)C1 (configuration not stated)	-5.5%	-46.9%	3.3	·	-7.2%	i	·	·	·	·
COc1ccccc1CCC(=O)N(C)CC(=O)Nc1ccc(Cl)c(C(F)(F)F)c1	-8.4%	-9.0%	-7.4	-3.9	11.2µM*	i	?	-20.3%	?	-0.5%
